Compound activity (PubChem BioAssay)
Rows were chosen to be rich in hits. Some 21% of all compounds tested hit in one or more screens of this group.
CHX counter: affects cycloheximide protein synthesis inhibition readout, counter-screen; cell reporter, cycloheximide protein synthesis inhibition counterscreen; max response, %; 300,000 tested, 12% active; in the data active means max response mostly above about 13%, no sharp cut-off; inactive means mostly below about 14%; further: read at 38.3 µM for the half of the compounds with a filed dose
Pf growth 48h: inhibits P. falciparum growth in the first generation, 48 h | P. falciparum luciferase growth in erythrocytes, 48 h | Potency, µM (titrated, usually from 28.7 µM), most hits filed as inhibitors | 310,000 tested, 5.9% active | AID 504832; active means well fitted inhibition curve with a large enough effect; inconclusive means small, poorly fitted or top-dose-only effect, or another doubt; inactive means no such curve, though single readings can be large or run the other way
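First compound was added to culture medium, then infected red cells at 0.1% parasitemia and 2% hematocrit (final). After incubation at 37 C under 5% CO2, luciferase detection reagent was dispensed and light output recorded.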
Pf growth 96h: inhibits malaria parasite growth, 96 h. P. falciparum luciferase reporter growth, 96 h. Potency, µM (highest dose often 28.7 µM), most hits filed as inhibitors. 320,000 tested, 6.9% active; active means well fitted inhibition curve with a large enough effect; inconclusive means small, poorly fitted or top-dose-only effect, or another doubt; inactive means no such curve, though single readings can be large or run the other way
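Parasite growth measured via integrated firefly luciferase reporter in P. falciparum. Infected erythrocytes at 2% hematocrit, 0.05% parasitemia final were treated 96 hours at 37 C under 5% CO2, and luminescence was read.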
SARS PLP yeast: blocks SARS-CoV papain-like protease in a yeast assay. 330,000 tested, 0.19% active. AID 485353. Potency, µM (top dose mostly 32.9 µM), usual class: activators. S. cerevisiae expressing SARS-CoV PLpro, growth rescue; further: nearly all actives have a fitted effect of over 55% in size
Shiga inhibitor: inhibitors of Shiga toxin in Vero cells; Vero cells, Shiga toxin protein synthesis inhibition reporter; 290,000 tested, 9.2% active; inhibition, % at 38.7 µM; AID 2315; in the data active means inhibition mostly above about 28%, no sharp cut-off; inactive means mostly below about 43%
NS1 function inh: blocks influenza NS1 protein function. AID 2326. Potency, µM (series often up to 46.1 µM). 270,000 tested, 0.4% active; further: actives are rising curves; nearly all actives have a fitted effect of over 50% in size
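S. cerevisiae expressing influenza A NS1, grown in glucose, washed, then diluted 1:100 into pH 6.0 -URA galactose medium with 23 nl compound. Growth recovery read as OD600; NS1-free strain serves as control.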
Of the large screens only hits and unclear results are named; the others gave an inactive call. Unless noted, the call rests on the fitted dose curve.

CSc1ncccc1C(=O)OCc1ccc(C#N)cc1	none (no result: Pf growth 48h)
C=CCN1/C(=C2/SC(=S)N(C)C2=O)Sc2ccccc21	none
Cc1ccc(-c2cc3nc(C)cc(C)n3n2)cc1	CHX counter 38, Shiga inhibitor 78
O=C(CNc1ccc2ccccc2c1)N/N=C/c1ccc(C(=O)O)cc1	none (no result: NS1 function inh)
CC(CCN1CCN(CCO)CC1)c1ccccc1 (configuration not stated)	Pf growth 48h inconclusive
CCOc1ccc(N2C(=O)/C(=C/c3ccccn3)SC2=S)cc1	none
COC(=O)c1c(NC(=O)C2COc3ccccc3O2)sc2c1CCN(Cc1ccccc1)C2 (configuration not stated)	Pf growth 48h 5.2µM, Pf growth 96h inconclusive
COc1ccc(/C(O)=C2\C(=O)C(=O)N(Cc3ccco3)C2c2cc(OC)ccc2OC)cc1 (configuration not stated)	Pf growth 48h inconclusive
CC1=C(C(=O)Nc2ccccc2C(=O)NC2CCC(C)CC2)SCCO1 (configuration not stated)	CHX counter 16, Pf growth 96h inconclusive
CCN(Cc1nc2ccccc2c(=O)[nH]1)C(=O)COc1ccccc1Cc1ccccc1	Pf growth 48h inconclusive, Pf growth 96h 8.28µM (no result: CHX counter, Shiga inhibitor, NS1 function inh)
CCn1ccnc1CN1CCN(CCC(C)C)C(CCO)C1 (configuration not stated)	Pf growth 96h 12µM
Cc1cccc(NC(=O)c2ccc(Cl)c(S(=O)(=O)N3CCc4ccccc43)c2)n1	Pf growth 48h 12µM, Pf growth 96h 12µM (no result: CHX counter, Shiga inhibitor, NS1 function inh)
C1CC(CN2CCOCC2)CN(Cc2nc(CC3CC3)no2)C1 (configuration not stated)	none
CC1CCN(c2ccc(NC(=O)Cc3ccccc3)cc2)CC1	Pf growth 96h inconclusive
CC(O)C(N)C(=O)O (configuration not stated)	none (no result: CHX counter, SARS PLP yeast, Shiga inhibitor, NS1 function inh)
Cc1ccc(CC(=O)O/N=C(\N)c2ccccn2)cc1	CHX counter 82, Shiga inhibitor 84
Cc1ccc(-c2ccc(SCC(=O)Nc3nonc3C)nn2)cc1	CHX counter 26.8, Shiga inhibitor 41.8
O=C(CCc1nc2ccccc2[nH]1)Nc1ccc2c(c1)OCCO2	Pf growth 96h 1.04µM
CC(=O)N1CCC(N(CCN2CCOCC2)C(=S)Nc2ccc(C)c(C)c2)CC1	none (no result: NS1 function inh)
CC(=O)c1ccc(N2CCN(C(=O)c3ccc(NC(=O)C4CCCO4)cc3)CC2)cc1 (configuration not stated)	CHX counter 14.2, Pf growth 48h inconclusive
COc1ccc(-c2c(NC(=O)c3ccco3)oc3c(C)cccc3c2=O)cc1OC	none
CCc1ccc(-c2cc(C)no2)cc1S(=O)(=O)NCCCN1CCN(c2ccccc2)CC1	Pf growth 48h 13µM, Pf growth 96h inconclusive
COc1ccc(/C(C)=N/N2CCCCC2)c(O)c1	CHX counter 12
CC(C)Oc1ccc(C(CC(=O)O)n2cnnn2)cc1 (configuration not stated)	none (no result: NS1 function inh)
Cc1nc2c(c(=O)n1Cc1ccccc1Cl)c1nc3ccccc3nc1n2Cc1ccco1	Pf growth 48h inconclusive, Pf growth 96h inconclusive, NS1 function inh inconclusive
CCc1cc2ccccc2nc1SCC(=O)Nc1cc(OC)c(OC)cc1C(=O)O	none
N=c1oc2ccccc2cc1C(=O)Nc1cccc(F)c1	CHX counter 41, Pf growth 96h inconclusive, Shiga inhibitor 73
Clc1ccc(-c2nc3ccccc3nc2-c2ccccc2)cc1	none
CN(C(=O)c1cccnc1)c1nc(-c2ccccc2)cs1	none
Cc1ccc(NC(=O)CCC(=O)c2cccs2)nc1	none (no result: CHX counter, Shiga inhibitor, NS1 function inh)
N=c1oc2ccccc2cc1C(=O)Nc1ccc(F)cc1	CHX counter 29, Shiga inhibitor 92
CCC/C=C1/CCCOC(C(=O)NCc2ccc(C)o2)(C(F)(F)F)C1 (configuration not stated)	none (no result: Pf growth 48h, Pf growth 96h, NS1 function inh)
Cc1ccccc1-c1nc2cc(Cl)ccc2o1	CHX counter 38, SARS PLP yeast inconclusive
NC(=O)c1ccccc1OCC(=O)c1ccc(Cl)cc1	Pf growth 48h 4.1µM (no result: NS1 function inh)
COc1ccc(C(=O)Nc2nc3ccccc3[nH]2)cc1OC	CHX counter 42, Shiga inhibitor 86
O=C(Nc1ccccc1Br)C1CCC(=O)N1Cc1ccccc1Cl (configuration not stated)	none
CCc1ccccc1NC(=S)NCCSc1ccc(Cl)cc1	Pf growth 48h inconclusive, Pf growth 96h 4.15µM (no result: NS1 function inh)
O=C1CC(c2ccc3c(c2)OCO3)Sc2nc3ccccc3n21 (configuration not stated)	CHX counter 51, Shiga inhibitor 106
O=C(NCCN1CCNC1=O)C1CCC(=O)N(Cc2cccc(C(F)(F)F)c2)C1 (configuration not stated)	Pf growth 96h inconclusive
CCC1(C)NC(=O)N(/N=C/c2cc(OC)c(O)c(OC)c2)C1=O (configuration not stated)	none (no result: NS1 function inh)
COc1ccc(C(C(=O)NCC2CCCO2)N(C(=O)CNC(=O)c2cccs2)c2ccccc2C)cc1OC (configuration not stated)	none
CCCc1ccc2oc(C(=O)N(C)Cc3ccn[nH]3)c(C)c2c1	CHX counter 48, Pf growth 96h inconclusive, Shiga inhibitor 65
CCOc1cc(/C=C/c2cccc[n+]2C)ccc1O	Pf growth 48h 9.3µM, Pf growth 96h 8.3µM
CCC(C)Sc1ccc([C@H]2N[C@@](CC(C)C)(C(=O)OC)[C@H]3C(=O)N(CC)C(=O)[C@@H]23)cc1 (some centres not stated)	Pf growth 48h 9.3µM, Pf growth 96h inconclusive (no result: CHX counter, Shiga inhibitor, NS1 function inh)
O=C(N/N=C(\Cc1ncc[nH]1)c1ccccc1)c1cccnc1	Pf growth 48h 9.28µM, Pf growth 96h inconclusive (no result: NS1 function inh)
O=C(NCc1cccc(C(F)(F)F)c1)c1ccc2c(c1)OCO2	CHX counter 10, Pf growth 96h inconclusive
CCOC(=O)c1[nH]c2ccc(F)cc2c1NC(=O)c1cc(OC)c(OC)c(OC)c1	Pf growth 48h inconclusive
CC1CCCCC12NC(=O)N(CC(=O)Nc1sc3c(c1C(N)=O)CCC3)C2=O (configuration not stated)	Pf growth 96h 10µM (no result: Pf growth 48h)
C=C(C)CC(C)(C)C	none (no result: Pf growth 48h, Pf growth 96h, SARS PLP yeast, NS1 function inh)
C#CCOCCOCCOCCNc1nc(N2CCN(C(=O)[C@H](CCCCN)n3cc(CC(C)O)nn3)CC2)nc(N2CCN(C(=O)[C@H](CCCCN)n3cc(CC(C)O)nn3)CC2)n1 (some centres not stated)	none (no result: CHX counter, Shiga inhibitor, NS1 function inh)
Cc1ccc(SCCC(=O)N2CCOCC2)cc1	CHX counter 26.2 (no result: Pf growth 96h)
Cc1[nH]c(C)c(S(=O)(=O)NCc2ccco2)c1C(=O)N1CCCCC1	none
Cc1ccc(S(=O)(=O)c2ccc(Cl)cc2)cc1S(=O)(=O)NC(C)C(=O)O (configuration not stated)	none
